The source of these data is PubChem BioAssay AID1030 (National Center for Advancing Translational Sciences (NCATS), 2008).

Screen size: about 220,000 compounds; about 16,000 (7.3%) were called active. Where a call stands in place of a potency, no number is given. Not shown: some 25% with an inconclusive outcome. For the sample, actives were picked, then their nearest neighbours and some compounds at random. Values without a mark were called inactive. Calls follow the shape of the dose curve; as a rule, active = well fitted inhibition curve with a large enough effect (not every such curve was filed as active); inconclusive = small, poorly fitted or top-dose-only effect, or another doubt; inactive = no such curve, though single readings can be large or run the other way.
Potency is read from the fitted curve at half-maximal effect.

The target of this test is Aldehyde dehydrogenase 1A1 (Homo sapiens) (UniProt P00352). The experiment in a line: qHTS Assay for Inhibitors of Aldehyde Dehydrogenase 1 (ALDH1A1). To be noted: Purified ALDH1A1, NADH fluorescence, propionaldehyde substrate; series mostly up to 75.3 µM.
Chain of Aldehyde dehydrogenase 1A1 (Homo sapiens) (P00352 whole entry, looked up): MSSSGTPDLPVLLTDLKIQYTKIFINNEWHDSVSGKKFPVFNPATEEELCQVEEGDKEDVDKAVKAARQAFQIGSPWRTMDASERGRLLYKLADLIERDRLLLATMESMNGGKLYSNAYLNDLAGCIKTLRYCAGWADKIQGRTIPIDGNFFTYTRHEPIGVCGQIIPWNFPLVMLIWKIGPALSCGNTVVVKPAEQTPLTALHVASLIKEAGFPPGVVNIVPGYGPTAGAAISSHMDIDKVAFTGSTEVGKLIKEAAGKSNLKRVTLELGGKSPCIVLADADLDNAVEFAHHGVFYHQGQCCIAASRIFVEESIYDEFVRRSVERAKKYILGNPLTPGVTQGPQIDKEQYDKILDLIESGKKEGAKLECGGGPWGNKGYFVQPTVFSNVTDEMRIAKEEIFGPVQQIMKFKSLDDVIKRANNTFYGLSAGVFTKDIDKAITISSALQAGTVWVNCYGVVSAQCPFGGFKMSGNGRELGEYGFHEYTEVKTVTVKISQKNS
Take `CC(=O)Nc1ccc(Nc2c([N+](=O)[O-])cc(S(C)(=O)=O)cc2[N+](=O)[O-])cc1`: the Potency entry is “inactive”. As for `Cc1ccc(Cl)cc1NC(=O)COC(=O)C1CCCCC1`, the Potency result is “inactive”.

Turning to `Cc1ccnc(NC(=O)c2ccco2)n1`, the Potency result was “inactive”. Same read-out and setting: the same measure for `COc1cc([C@H](Cc2ccccc2)NC(C)=O)oc(=O)c1`: “inactive”; for `CC(C)(C)C1CCC(=NNC(=O)c2ccc(Br)o2)CC1` (stereo not drawn): “inactive”.

In the case of `COC(=O)CSC1=C(C#N)C(c2ccccc2OC)C(C(=O)OC)C(=O)N1` (stereo not drawn), the Potency result was “inactive”. The same measure, in the same setting: the same measure for `CCCCN(C)CCNC(=O)CSCc1ccc(C)cc1`: “inactive”; for `O=C(Cc1ccc(F)cc1)N/N=C/c1ccc2c(c1)OCO2`: “inactive”; for `Cc1ccc(NC(=S)N(CCCN2CCCC2)Cc2cccn2Cc2ccc(Cl)cc2)cc1`: “inactive”. On the same count and under the same terms, the same measure for `O=C(NCc1ccc(Cl)cc1)c1cc(=O)nc2sc(-c3ccccc3)nn12`: 5.01 µM (active).

Take `CN(CC(=O)NCCc1ccccn1)S(=O)(=O)c1ccc(Cl)cc1`: the Potency result was “inactive”. On the same count and under the same terms, the same measure for `CCCN(CCC)c1ccc(C(O)c2nnc(-c3ccccc3)o2)cc1` (stereo not drawn): “inactive”; for `Cc1ccc(CN2CCN(Cc3ccc4ncccc4c3)CC2CCO)cc1` (stereo not drawn): “inactive”. Still for that read-out and setting: the same measure for `CCOC(=O)N1CCN(CC(=O)Nc2cc(C)nn2-c2nc3ccccc3s2)CC1`: 15.8 µM (active). Same read-out and setting: the value for `CCCN(CC(=O)Nc1ccccc1C)C(=O)c1cc(=O)[nH]c2ccccc12` was “inactive”; that for `O=C(CCCc1ccccc1)NCc1ccccc1` was “inactive”.

Take `Cc1n[nH]c(=O)n1-c1ccc(C(C)C)cc1`: the Potency result was “inactive”. On the same count and under the same terms, the value for `CCCCCn1c(SCCC(C)C)nc2c1c(=O)[nH]c(=O)n2C` was 22.4 µM (active); that for `CCOc1ccc(Br)cc1S(=O)(=O)N1CCC(C(=O)O)CC1` was “inactive”; that for `Cc1ccc(C)c(NC(=O)CCC(=O)N/N=C2/CC(=O)CC(C)(C)C2)c1` was “inactive”.

On to `Cc1cc(C(=O)CCl)c(C)n1CC1COc2ccccc2O1` (stereo not drawn), for which the Potency is 0.251 µM (active). Same read-out and setting: the same measure for `CCOC(=O)C1(Cc2cccc(OC)c2)CCN(C(C)COC)CC1` (stereo not drawn): “inactive”. Consider `Cn1ncc(N2CCN(S(=O)(=O)c3ccc(Br)cc3)CC2)c(Cl)c1=O`, for which the Potency result is “inactive”. Same read-out and setting: the same measure for `COc1ccc(C(=O)Nc2c(N)nc(SCC(=O)N3CCC(C)CC3)[nH]c2=O)cc1OC`: “inactive”; for `CCOC(=O)c1c(NC(=O)/C=C/c2ccco2)sc(C)c1C`: “inactive”; for `CCOc1ccc(N2C(=O)CN(c3cccc4ccccc34)C2=S)cc1`: “inactive”.

In the case of `N#C/C(=C\c1ccc(-c2cccc([N+](=O)[O-])c2)o1)C(=O)NCCN1CCOCC1`, the Potency was 25.1 µM (active).

Regarding `COC(=O)C(C(=O)OC)C1c2ccccc2C=C(C2CC2)N1C(=O)OC` (stereo not drawn), the Potency result is “inactive”. Still for that read-out and setting: the same measure for `Cc1ccc(C(CC(=O)O)Nc2nc(N3CCCCC3)nc(N3CCCCC3)n2)cc1` (stereo not drawn): 25.1 µM (active); for `COCc1c(N)c(C)nc(Cl)c1C#N`: “inactive”; for `CCNS(=O)(=O)c1ccc(NC(=O)Nc2cccc(OC)c2)cc1`: “inactive”. Take `CC(C)(C)NCC(O)COc1cccc2[nH]c(=O)[nH]c12` (stereo not drawn): the Potency result is “inactive”. Turning to `C#CCCOC(=O)N1C2=NC(C(=O)OC)=C(C(=O)OC)[C@@H]3N(C)c4ccc(OC)cc4[C@]23C[C@H]1C(=O)OC`, the activity, negative = inhibition was 4.88% [at 13.5 µM].

As for `CN1CCN(/N=C/c2ccc(C#N)cc2)CC1`, the Potency entry was “inactive”. On the same count and under the same terms, the value for `CCOc1ccc(C(=O)Nc2cc(OC)ccc2OC)cc1` was “inactive”; that for `CC(C)CC[n+]1ccn(C2=C([O-])c3ccccc3C(=O)/C2=N\S(=O)(=O)c2ccccc2)c1` was 8.91 µM (active).

As to `Cc1ccc(-n2ncc3c(=O)n(-c4ccc(C)c(C)c4)c(-c4ccco4)nc32)cc1`, the Potency was 25.1 µM (active).

Consider `c1ccc2c(c1)OCCOCCOCCO2`, for which the Potency entry is “inactive”. Same read-out and setting: the value for `Cn1c(=O)c([N+](=O)[O-])c(Oc2ccccc2)c2ccccc21` was 17.8 µM (active); that for `CCCCN(C(=O)/C=C/c1ccco1)c1c(N)n(CC(C)C)c(=O)[nH]c1=O` was “inactive”. Same read-out and setting: the same measure for `CCN(CC)C(=O)c1sc(NC(=O)c2ccco2)c(C#N)c1C`: “inactive”. Still for that read-out and setting: the same measure for `CCOC(=O)n1c(SCC(=O)N(CC)CC)nc2ccccc21`: “inactive”.

As for `Cc1cc(C(=O)NNC(=O)c2cccc(S(=O)(=O)N3CCOCC3)c2)c2ccccc2n1`, the Potency result is “inactive”. The same measure, in the same setting: the value for `Cc1nn(CC(=O)Nc2ccc3c(c2)OCO3)c(C)c1[N+](=O)[O-]` was “inactive”. Turning to `O=C(CC1SC(=Nc2ccccc2)N(Cc2ccccn2)C1=O)Nc1cccc(Cl)c1` (stereo not drawn), the Potency is 20 µM (active). Still for that read-out and setting: the value for `CNC(=S)N1CCN(c2ccccn2)CC1` was “inactive”. On to `Fc1ccc(-c2csc(-c3ccc(C4SCCS4)cc3)n2)cc1F`, for which the Potency entry was “inactive”. The same measure, in the same setting: the same measure for `O=C(Nc1cccc2ncccc12)c1ccc(-c2ccc(Cl)cc2Cl)o1`: “inactive”. Same read-out and setting: the value for `COc1ccc(C(=O)Oc2cc(/C=N/NS(=O)(=O)c3ccc(C)cc3)ccc2OC)cc1` was “inactive”. As for `CCOc1ccc(N=Cc2c(O)n(-c3cccc(C)n3)c(=O)c3ccccc23)cc1`, the Potency result is “inactive”. Still for that read-out and setting: the same measure for `Cc1nnc(SCCCCSc2nnc(C)c(=O)[nH]2)[nH]c1=O`: “inactive”; for `CCC1(CC)NC(=O)N(Cc2nc3ccccc3s2)C1=O`: “inactive”; for `Cc1ccnc(Nc2nc3ccccc3s2)n1`: “inactive”.

As for `O=C(N/N=C/c1sc(N2CCCCC2)nc1-c1cccs1)c1cccnc1`, the Potency was 31.6 µM (active). Still for that read-out and setting: the same measure for `CC1=C(C/C=C(\C)CCCC(C)CCCC(C)CCCC(C)C)C(=O)c2ccccc2C1=O` (stereo not drawn): “inactive”; for `O=C1/C(=C\c2cccnc2)CN(Cc2ccccc2)C/C1=C\c1cccnc1`: 7.94 µM (active). On the same count and under the same terms, the value for `C/C(=N/N1CCN(Cc2cccc3ccccc23)CC1)c1cccnc1` was “inactive”; that for `Cc1c(C(N)=O)sc2ncn(CCOc3ccccc3)c(=O)c12` was “inactive”; that for `CCCCC/C=C\CC1OC1CCCCCCCC(=O)O` (stereo not drawn) was “inactive”.

On to `Fc1cc(Br)ccc1NC(=S)Nc1cccnc1`, for which the Potency entry is “inactive”. In the case of `COc1ccc(SCc2noc(C(=O)NCC3CCCO3)c2C(=O)O)cc1` (stereo not drawn), the Potency entry was “inactive”. On the same count and under the same terms, the same measure for `COC(=O)C1=C(C)Nc2ncnn2C1c1ccco1` (stereo not drawn): “inactive”; for `COCCn1nnnc1C(c1ccccc1Cl)N1CCN(c2ccccc2OC)CC1` (stereo not drawn): “inactive”.
